Compounds with a hit are over-represented: about 1% of the library has one in this group of screens.
ZTA DNA inh: counter-screen for EBNA-1 inhibitors: inhibitors of Epstein-Barr virus ZTA; P03206; ZTA-DNA binding, fluorescence polarization; inhibition, % at 11 µM; actives 0.15% (n = 320,000); AID 2234; in the data active = inhibition above about 33%
EBNA-1 inh: EBNA-1 DNA-binding inhibitors, primary screen, biochemical, fluorescence polarization. actives 0.34% (n = 300,000). inhibition, % at 14.8 µM. AID 1950, 2009; in the data active = inhibition above about 28%
EBV gp42 block: Epstein-Barr virus gp42 inhibitors, primary screen, biochemical, uHTS, fluorescence polarization; Fluorescence polarization binding assay, mP read-out; inhibition, % (tested at 21.74 µM); actives 0.42% (n = 220,000); in the data active = inhibition above about 50%
Target sequence (Q1HVG2 whole entry, looked up): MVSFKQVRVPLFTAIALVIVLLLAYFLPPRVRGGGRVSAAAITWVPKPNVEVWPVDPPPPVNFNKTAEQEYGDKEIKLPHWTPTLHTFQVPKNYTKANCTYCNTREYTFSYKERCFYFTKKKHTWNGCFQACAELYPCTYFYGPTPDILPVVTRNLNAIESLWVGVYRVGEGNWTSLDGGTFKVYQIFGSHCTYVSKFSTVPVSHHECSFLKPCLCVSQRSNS
MEX-5 binding: MEX-5 zinc finger RNA-binding disruptors – biochemical, C. elegans, fluorescence polarization, MLPCN library, primary screen. MEX-5/FITC-TCR2 RNA binding; stronger effect = lower value. activity score (negative = inhibition of binding), % at 10 µM. actives 0.38% (n = 300,000);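 active = inhibition past about -25% in most replicates, and total fluorescence under double the plate's negative control median, limit read from the data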
Target sequence (Q9XUB2 whole entry, looked up): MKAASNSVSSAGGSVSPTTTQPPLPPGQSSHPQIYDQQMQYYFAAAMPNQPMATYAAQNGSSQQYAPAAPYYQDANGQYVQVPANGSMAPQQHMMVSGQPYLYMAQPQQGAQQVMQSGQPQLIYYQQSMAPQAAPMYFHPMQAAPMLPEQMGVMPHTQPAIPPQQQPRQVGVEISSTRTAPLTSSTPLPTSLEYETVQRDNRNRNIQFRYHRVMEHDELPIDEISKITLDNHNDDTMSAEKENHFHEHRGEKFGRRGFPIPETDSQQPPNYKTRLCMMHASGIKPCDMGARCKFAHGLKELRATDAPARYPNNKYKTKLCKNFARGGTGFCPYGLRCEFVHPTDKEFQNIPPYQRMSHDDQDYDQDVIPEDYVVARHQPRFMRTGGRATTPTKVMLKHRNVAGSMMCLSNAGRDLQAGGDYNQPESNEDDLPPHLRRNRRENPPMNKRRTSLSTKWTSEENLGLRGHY
EBNA-1 inh conf: EBNA-1 DNA-binding inhibitors, retest, confirmation, biochemical, fluorescence polarization, triplicate | Recombinant EBNA-1 DBD, Cy5-DNA fluorescence polarization | shares compounds with EBNA-1 inh | inhibition, % at 14.8 µM | AID 2292, 2010 | actives 35% (n = 830);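 active = mean inhibition across replicates above a set limit taken from the earlier primary screen, cut at about 28% in these data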
ZTA DNA inh trip: EBV Zta DNA binding inhibitors, counter-screen for EBNA-1 inhibitor project, biochemical, fluorescence polarization, triplicate | shares compounds with EBNA-1 inh | Zta-ZRE DNA binding, Cy5 fluorescence polarization | inhibition, % at 11.1 µM | 830 tested, under 10 active | AID 2328, 2010;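 active = mean inhibition over triplicates above a set limit taken from the primary EBNA-1 screen, cut at about 37% in these data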;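 also: purified full length Zta protein with Cy5 labeled ZRE DNA probe; inhibitors lower polarization by freeing the labeled DNA probe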
Of the large screens only hits and unclear results are named; the others gave an inactive call (follow-up assays come after a bar, where shown).

Cc1ccc(NC(=O)NCc2ccc3c(c2)OCO3)cc1C	EBNA-1 inh 30 | EBNA-1 inh conf inactive | ZTA DNA inh trip inactive
CC(NC(=O)C(=O)NCCN1CCN(C(=O)c2ccccc2Br)CC1)c1ccccc1 (stereo not given)	none (no result: EBV gp42 block)
O=C(O)c1ccc2nc(-c3ccccc3)sc2c1	none
CCc1cc(=O)oc2cc(OCC(=O)N3CCC[C@H]3C(=O)O)ccc12	none (no result: EBV gp42 block)
CCC(C)[C@H](NC(=O)N1CCn2c1nc1ccccc12)C(=O)NCCc1ccc(OC)c(OC)c1 (stereo not given in full)	none (no result: EBV gp42 block)
CCN1C(=O)c2cccc3c(S(=O)(=O)Nc4ccccc4)ccc1c23	none
CCOc1ccc2nc3ccc4[nH]onc4c3c2c1	EBNA-1 inh 31 (no result: EBV gp42 block) | EBNA-1 inh conf inactive | ZTA DNA inh trip inactive
CCCc1cc2c(cc1NC(=O)c1ccc(Br)cc1)OCO2	EBNA-1 inh 33 | EBNA-1 inh conf inactive | ZTA DNA inh trip inactive
COc1cccc(-c2cc(=O)c3cc(NC(=O)c4ccc(N(C)C)cc4)ccc3[nH]2)c1	EBNA-1 inh 42 | EBNA-1 inh conf inactive | ZTA DNA inh trip inactive
COc1ccc(NC(=O)COC(=O)c2cc3c(s2)CCC3)cc1	none (no result: EBNA-1 inh, EBV gp42 block, MEX-5 binding)
C=C(C)Cn1c(C2CC(=O)N(Cc3ccccc3)C2)nc2ccccc21 (stereo not given)	none (no result: EBV gp42 block)
C=CCn1c(SCC(=O)N(C)C2CCS(=O)(=O)C2)nnc1-c1ccccc1 (stereo not given)	none (no result: EBV gp42 block)
Cc1cc(C)c2cc(C#N)c(SCC(=O)Nc3ccc4c(c3)OCO4)nc2c1	EBNA-1 inh 32 | EBNA-1 inh conf 50 | ZTA DNA inh trip inactive
CCOC(=O)C1CCCN(C(=O)Cn2nc(C)c3c(C)n(-c4ccccc4)nc3c2=O)C1 (stereo not given)	none (no result: EBV gp42 block)
Cc1cccc(NC(=O)C2CCCN(S(=O)(=O)c3ccc4[nH]c(=O)ccc4c3)C2)c1 (stereo not given)	none (no result: EBV gp42 block)
O=C(NC1CCCCC1)c1cc(-c2ccccc2O)on1	none (no result: EBV gp42 block)
Nc1ccc(N2CCN(c3ccc(F)cc3)CC2)cc1	none
CCOc1ccc(N2C(=O)CC(NC3CCN(C(=O)c4cccc(Cl)c4)CC3)C2=O)cc1 (stereo not given)	EBNA-1 inh 50 (no result: EBV gp42 block) | EBNA-1 inh conf inactive | ZTA DNA inh trip inactive
Oc1nc(Nc2ccc(F)cc2)sc1/C=C1\C=Nc2ccccc21	none
Cc1c(CCC(=O)NCCCC(=O)O)c(=O)oc2cc3oc4c(c3cc12)CCCC4	none (no result: EBV gp42 block)
COc1ccc(C2c3ccc4ccccc4c3Oc3ncn(Cc4ccco4)c(=N)c32)cc1OC (stereo not given)	none
COc1cc(C(=O)Nc2cccc(-c3nc4cc(C)ccc4o3)c2C)cc(OC)c1OC	EBNA-1 inh 37 | EBNA-1 inh conf inactive | ZTA DNA inh trip inactive
CCOc1ccc(NC(=O)CN(C)C(=O)C2CC(=O)N(c3ccc4c(c3)OCCO4)C2)cc1OCC (stereo not given)	none (no result: EBV gp42 block)
O=C(NCc1ccc2c(c1)OCO2)C12CN(Cc3ccccc3)CC1C(c1cccc([N+](=O)[O-])c1)=NO2 (stereo not given)	EBNA-1 inh 174 | EBNA-1 inh conf inactive | ZTA DNA inh trip inactive
N#Cc1c2c(c(NCc3cccnc3)n3c1nc1ccccc13)CCC2	EBNA-1 inh 77 | EBNA-1 inh conf 31 | ZTA DNA inh trip inactive
CCOc1c(C)cnc2c1c(=O)n(Cc1c(F)cccc1Cl)c(=O)n2C	none (no result: EBV gp42 block)
Cc1cc(C)cc(C(=O)NCC(=O)NNC(=O)CSc2ccccc2F)c1	none (no result: EBNA-1 inh, EBV gp42 block, MEX-5 binding)
COc1cccc(NC(=O)C2CCCN(S(=O)(=O)c3ccc(-n4cnnn4)cc3)C2)c1 (stereo not given)	EBNA-1 inh 55 | EBNA-1 inh conf inactive | ZTA DNA inh trip inactive
CCc1ccc2[nH]c(C(=O)N(C)c3ccc(F)cc3F)cc2c1	none (no result: EBV gp42 block)
Cc1ccccc1OCC(=O)Nc1ccc2c(c1)Cc1ccccc1-2	EBNA-1 inh 29 | EBNA-1 inh conf inactive | ZTA DNA inh trip inactive
O=C(O)CCN1C(=O)/C(=C2\C(=O)N(Cc3ccc(F)cc3)c3ccccc32)SC1=S	none (no result: EBV gp42 block)
CCOC(=O)N1CCc2c(sc(NC(=O)C3COc4ccccc4O3)c2C(N)=O)C1 (stereo not given)	EBNA-1 inh 29 (no result: EBV gp42 block) | EBNA-1 inh conf 56 | ZTA DNA inh trip inactive
CCN1C(=O)c2cccc3c(S(=O)(=O)Nc4ccc(OC)cc4OC)ccc1c23	EBNA-1 inh 32 | EBNA-1 inh conf inactive | ZTA DNA inh trip inactive
CCS(=O)(=O)N1CCN=C1SCc1ccc(F)cc1	none (no result: EBV gp42 block)
Cc1ccc(/C=C2\SC(N3CCCC3)=NC2=O)cc1	none
Cc1ccc(CNS(=O)(=O)c2ccc3c(c2)NC(=O)C(C)S3)cc1 (stereo not given)	none (no result: EBV gp42 block)
CC1N(C(=O)N2CCOCC2)CCN1S(=O)(=O)c1ccc(Cl)cc1 (stereo not given)	none (no result: EBV gp42 block)
Cn1cc(C(c2ccccc2OCC(=O)O)c2cn(C)c3ccccc23)c2ccccc21	none (no result: EBV gp42 block)
COc1cccc(N2CCN(C(=O)CN3C(=O)NC(C)(c4ccc5ccccc5c4)C3=O)CC2)c1 (stereo not given)	none (no result: EBV gp42 block)
Cc1ccc(S(=O)(=O)N2CCCC(C(=O)Nc3ccc(NC(=O)c4ccccn4)cc3)C2)cc1 (stereo not given)	EBNA-1 inh 78 | EBNA-1 inh conf 31 | ZTA DNA inh trip inactive
COc1ccc(NC(=O)c2cc(S(=O)(=O)N3CCc4ccccc43)cn2C)cc1OC	EBNA-1 inh 40 (no result: EBV gp42 block) | EBNA-1 inh conf 39 | ZTA DNA inh trip inactive
O=c1c2ccccc2nc2c3ccccc3c(NCc3ccco3)nn12	EBNA-1 inh 32 | EBNA-1 inh conf inactive | ZTA DNA inh trip inactive
COCC1CCN(C(=O)c2cc(COc3cc(C)c(Cl)c(C)c3)on2)C1 (stereo not given)	none (no result: EBV gp42 block)
CCSC1=N/C(=C\c2ccc3c(c2)OCO3)C(=O)S1	none
CN(CC(=O)Nc1ccc(OC(F)(F)F)cc1)C(=O)Cn1c(=O)cnc2ccccc21	none (no result: EBNA-1 inh, EBV gp42 block, MEX-5 binding)
CCOC(=O)c1c(C)[nH]c(C(=O)OCC(=O)Nc2ccc(OC)c(Cl)c2)c1C	EBNA-1 inh 94 | EBNA-1 inh conf 32 | ZTA DNA inh trip inactive
COc1ccc(S(=O)(=O)N2CCOCC2)cc1NC(=O)c1ccccc1-c1ccc(C(F)(F)F)cc1	EBNA-1 inh 32 | EBNA-1 inh conf 37 | ZTA DNA inh trip inactive
Cn1c(=O)c(C(=O)CSc2nnc(Nc3ccccc3)s2)c(N)n(Cc2ccccc2)c1=O	EBNA-1 inh 35 | EBNA-1 inh conf inactive | ZTA DNA inh trip inactive
CCC(COC(C)=O)Nc1nc2c([nH]1)c(=O)n(C)c(=O)n2C (stereo not given)	none
Cc1cc(C)cc(NC(=O)C2CCCN(S(=O)(=O)c3c(C)noc3C)C2)c1 (stereo not given)	EBNA-1 inh 44 (no result: EBV gp42 block) | EBNA-1 inh conf inactive | ZTA DNA inh trip inactive

Source: PubChem BioAssay
